Inconclusive results are not listed. Calls of active or inactive are those of the source. How the source made its calls, unless noted: active means hit-call score of the fitted dose curve at least 0.9, where 1 is the maximum; inactive means score below 0.9.
Experiments:
[1] = biological target: Hepatocyte nuclear factor 4-alpha (Homo sapiens) (UniProt P41235); assay: ATG_HNF4a_TRANS: Attagene TRANS-FACTORIAL HepG2 Assay for human Hepatocyte Nuclear Factor 4 alpha (HNF4a) (AID 2282982; active means hit-call score of the fitted dose curve at least 0.9, where 1 is the maximum); conditions: HepG2 HNF4a transactivation reporter, mRNA readout
Method in brief: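 Activity of an exogenous HNF4a–Gal4 fusion scored as induced GAL4-UAS reporter transcripts after 24 h chemical exposure of transfected human HepG2 cells. Read-out via RT-PCR with 6-FAM labelling and capillary electrophoresis; rise over DMSO baseline.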

[2] = biological target: Transcriptional activator Myb (Homo sapiens) (UniProt P10242); assay: ATG_Myb_CIS: Attagene CIS-FACTORIAL HepG2 Assay for human Myeloblastosis (Myb) Proto-Oncogene Transcription Factor (AID 2282986); conditions: HepG2 Attagene CIS-FACTORIAL Myb reporter transcription; actives raise or lower the signal
Method in brief: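 Reporter transcript levels, quantified by fluorescent RT-PCR and capillary electrophoresis, serve as the read-out. Transfected HepG2 cells carrying cis-promoter reporter units are dosed for 24 hours, and curves are fitted bidirectionally against DMSO controls.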

[3] = biological target: Nuclear respiratory factor 1 (Homo sapiens) (UniProt Q16656); assay: ATG_NRF1_CIS: Attagene CIS-FACTORIAL HepG2 Assay for human Nuclear Respiratory Factor 1 (NRF1) Orphan Gene (AID 2282987); conditions: HepG2 NRF1 cis-element reporter, Attagene multiplex; actives raise or lower the signal
Method in brief: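 Multiplexed cis-reporter assay, HepG2 cells, 24 h treatment. Total RNA → oligo(dT) RT → PCR with reporter-specific primers → 6-FAM primer extension → HpaI cut → CE. Bidirectional fit vs DMSO.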

[4] = ATG_NFI_CIS: Attagene CIS-FACTORIAL HepG2 Assay for human Nuclear Factor I (NFI) (AID 2282989); conditions: HepG2 cis-regulatory reporter, NFI response element transcription; actives raise or lower the signal
Method in brief: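 Read-out: reporter mRNA via RT-PCR plus capillary electrophoresis with fluorescence detection. Transiently transfected HepG2 (endogenous TF activity on cis promoters), 24 h compound exposure; gain or loss of signal fitted against DMSO.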

[5] = biological target: Myc proto-oncogene protein (Homo sapiens) (UniProt P01106); assay: ATG_Myc_CIS: Attagene CIS-FACTORIAL HepG2 Assay for human Myelocytomatosis (Myc) Proto-Oncogene Transcription Factor (AID 2282990); conditions: HepG2, Attagene cis-reporter transcription factor activity; actives raise or lower the signal
Method in brief: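 After 24 h chemical treatment of HepG2 cells carrying multiplexed cis-regulated reporter constructs, reporter transcripts quantified by RT-PCR and capillary electrophoresis of fluorescent fragments. Gain or loss fitted against DMSO baseline.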

[6] = ATG_NF_kB_CIS: Attagene CIS-FACTORIAL HepG2 Assay for human Nuclear Factor Kappa B (NF-kB) (AID 2282991); conditions: HepG2 Attagene cis-factorial NF-kB reporter mRNA; actives raise or lower the signal
Method in brief: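 Transient MRTU transfection of human HepG2 liver cells → 24 h chemical exposure → total RNA, oligo(dT) RT → PCR, 6-FAM primer extension, HpaI digest 2 h 37 C → CE fragment analysis. Bidirectional fitting, DMSO negative control.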

[7] = ATG_NRF2_ARE_CIS: Attagene CIS-FACTORIAL HepG2 Assay for human Nuclear Factor Erythroid 2 Related Factor 2 (NFR2) response to Antioxidant Response Elements (ARE) (AID 2282992); conditions: HepG2 Attagene ARE/NRF2 reporter, transcription factor activity; actives raise or lower the signal;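 on AC50: reporter mRNA level measured by RT-PCR and capillary electrophoresis fluorescence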
Method in brief: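 Fluorescence intensity of reporter-specific cDNA fragments, separated by capillary electrophoresis, reflects mRNA induction in transfected HepG2 cells at 24 h. Activity is fitted bidirectionally, DMSO serving as baseline.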

[8] = ATG_Oct_MLP_CIS: Attagene CIS-FACTORIAL HepG2 Assay for human Octamer-Binding Transcription Factor (Oct) (AID 2282993); conditions: HepG2 Attagene cis-factorial Oct reporter, mRNA; actives raise or lower the signal
Method in brief: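 Read-out: reporter mRNA via RT-PCR plus capillary electrophoresis of 6-FAM-labelled fragments. Transiently transfected HepG2, 24 h exposure, endogenous TF activity on cis elements. Gain or loss of signal fitted relative to DMSO.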

[9] = ATG_M_06_TRANS: Attagene TRANS-FACTORIAL HepG2 Assay for M06 Transcription Factor (Internal Marker) (AID 2282983; active means hit-call score of the fitted dose curve at least 0.9, where 1 is the maximum); conditions: HepG2 Attagene TRANS M06 internal marker reporter
Method in brief: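 Human liver HepG2 cells bearing transiently transfected chimeric NR-GAL4 reporter units were treated with chemicals for 24 h. Total RNA was reverse-transcribed, reporter sequences amplified and labelled, then quantified by capillary electrophoresis. Activity was fitted upward relative to DMSO.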

[10] = ATG_M_32_TRANS: Attagene TRANS-FACTORIAL HepG2 Assay for M32 Transcription Factor (Internal Marker) (AID 2282984; active means hit-call score of the fitted dose curve at least 0.9, where 1 is the maximum); conditions: HepG2 Attagene TRANS M32 internal marker reporter
Method in brief: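 Internal background reporter in transfected HepG2: after 24 h chemical exposure, RNA reverse-transcribed, reporter cDNA amplified, fluorescently labelled and HpaI-cut, then sized by capillary electrophoresis. Gain of signal fitted against DMSO control.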

[11] = biological target: Cellular tumor antigen p53 (Homo sapiens) (UniProt P04637); assay: ATG_p53_CIS: Attagene CIS-FACTORIAL HepG2 Assay for human p53 Transcription Factor (AID 2282994); conditions: HepG2 p53 cis-element reporter, Attagene mRNA; actives raise or lower the signal
Method in brief: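 Transiently transfected HepG2 (multiple cis reporter transcription units); exposure 24 h; reporter RNA via RT-PCR, 6-FAM extension, 2 h HpaI digest at 37 C, CE detection; DMSO baseline.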

[12] = biological target: Nuclear receptor subfamily 4 group A member 2 (Homo sapiens) (UniProt P43354); assay: ATG_NURR1_TRANS: Attagene TRANS-FACTORIAL HepG2 Assay for human Nuclear Receptor Related Protein 1 (NURR1) (AID 2282985; active means hit-call score of the fitted dose curve at least 0.9, where 1 is the maximum); conditions: HepG2 Attagene TRANS reporter, mRNA readout
Method in brief: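 Reporter transcript induction, measured by RT-PCR with fluorescent labelling, HpaI digestion and capillary electrophoresis, after 24 hr dosing of human HepG2 cells transiently expressing an exogenous NR-Gal4 fusion with GAL4-UAS-driven reporters; DMSO as baseline.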

[13] = BSK_3C_TissueFactor: BioMAP Diversity Plus: 3C Assay for Tissue Factor Biomarker Activity (AID 2282997); conditions: BioMAP 3C HUVEC, tissue factor biomarker readout; actives raise or lower the signal
Method in brief: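 Cells used were primary human umbilical vein endothelial cells. They were dosed with chemical, and after 24 h Tissue Factor was quantified by ELISA. Curves were fitted bidirectionally with DMSO as baseline.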

[14] = BSK_3C_uPAR: BioMAP Diversity Plus: 3C Assay for Urokinase-type plasminogen activator receptor (uPAR) Biomarker Activity (AID 2282998); conditions: BioMAP 3C HUVEC, uPAR biomarker ELISA; actives raise or lower the signal
Method in brief: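 HUVEC primary cells; 24 h post-dose; uPAR by ELISA; gain or loss of signal fitted bidirectionally vs DMSO baseline.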

[15] = BSK_3C_VCAM1: BioMAP Diversity Plus: 3C Assay for Vascular cell adhesion molecule 1 (VCAM1) Biomarker Activity (AID 2282999); conditions: BioMAP 3C HUVEC, VCAM1 ELISA, cytokine-stimulated; actives raise or lower the signal
Method in brief: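 Activity fitted in both directions relative to DMSO, with ELISA measurement of the surface marker on primary HUVEC (3C) at 24 h post-treatment; parallel SRB staining (0.1% SRB, TCA-fixed, 560 nm) flagged overt cytotoxicity.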

[16] = BSK_4H_Eotaxin3: BioMAP Diversity Plus: 4H Assay for Eotaxin 3 Biomarker Activity (AID 2283000); conditions: primary human endothelial cells (HUVEC); actives raise or lower the signal;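 further: CCL26 protein level quantified by ELISA in parallel with SRB cytotoxicity check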
Method in brief: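 Endothelial primary cells (human umbilical vein) exposed to compound for 24 h. ELISA detection of Eotaxin-3.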

Measured: AC50

Sequence of Myc proto-oncogene protein (Homo sapiens) (P01106 whole entry, looked up, the tested form may be a part): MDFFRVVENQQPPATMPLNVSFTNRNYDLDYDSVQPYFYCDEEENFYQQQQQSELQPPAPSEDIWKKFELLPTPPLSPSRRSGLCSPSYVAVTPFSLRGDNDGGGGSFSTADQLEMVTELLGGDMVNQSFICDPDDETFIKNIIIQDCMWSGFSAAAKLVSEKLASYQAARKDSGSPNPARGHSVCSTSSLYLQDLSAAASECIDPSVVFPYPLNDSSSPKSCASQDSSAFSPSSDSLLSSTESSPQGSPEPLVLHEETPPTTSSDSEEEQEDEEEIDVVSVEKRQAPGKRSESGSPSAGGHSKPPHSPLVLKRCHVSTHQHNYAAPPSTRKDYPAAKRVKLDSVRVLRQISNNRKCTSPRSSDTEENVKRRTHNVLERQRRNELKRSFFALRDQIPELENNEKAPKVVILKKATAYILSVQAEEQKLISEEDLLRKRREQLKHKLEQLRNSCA
Sequence of Nuclear receptor subfamily 4 group A member 2 (Homo sapiens) (P43354 whole entry, looked up, the tested form may be a part): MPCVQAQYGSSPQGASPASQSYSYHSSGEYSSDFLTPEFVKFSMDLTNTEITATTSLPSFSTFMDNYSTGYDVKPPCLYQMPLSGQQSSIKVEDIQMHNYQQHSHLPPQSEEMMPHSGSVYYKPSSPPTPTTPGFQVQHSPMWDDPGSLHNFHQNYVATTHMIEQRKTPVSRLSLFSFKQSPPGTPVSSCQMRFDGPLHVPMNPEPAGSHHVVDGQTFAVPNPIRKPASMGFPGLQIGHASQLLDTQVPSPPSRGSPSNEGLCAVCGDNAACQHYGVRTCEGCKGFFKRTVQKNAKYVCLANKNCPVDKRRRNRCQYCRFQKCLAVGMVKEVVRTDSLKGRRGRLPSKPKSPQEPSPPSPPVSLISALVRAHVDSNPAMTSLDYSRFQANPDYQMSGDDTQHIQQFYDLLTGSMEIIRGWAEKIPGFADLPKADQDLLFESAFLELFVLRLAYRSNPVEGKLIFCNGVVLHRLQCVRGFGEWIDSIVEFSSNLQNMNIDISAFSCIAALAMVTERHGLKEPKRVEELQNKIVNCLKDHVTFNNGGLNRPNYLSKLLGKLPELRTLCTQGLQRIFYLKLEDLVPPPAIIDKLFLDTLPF
Sequence of Nuclear respiratory factor 1 (Homo sapiens) (Q16656 whole entry, looked up): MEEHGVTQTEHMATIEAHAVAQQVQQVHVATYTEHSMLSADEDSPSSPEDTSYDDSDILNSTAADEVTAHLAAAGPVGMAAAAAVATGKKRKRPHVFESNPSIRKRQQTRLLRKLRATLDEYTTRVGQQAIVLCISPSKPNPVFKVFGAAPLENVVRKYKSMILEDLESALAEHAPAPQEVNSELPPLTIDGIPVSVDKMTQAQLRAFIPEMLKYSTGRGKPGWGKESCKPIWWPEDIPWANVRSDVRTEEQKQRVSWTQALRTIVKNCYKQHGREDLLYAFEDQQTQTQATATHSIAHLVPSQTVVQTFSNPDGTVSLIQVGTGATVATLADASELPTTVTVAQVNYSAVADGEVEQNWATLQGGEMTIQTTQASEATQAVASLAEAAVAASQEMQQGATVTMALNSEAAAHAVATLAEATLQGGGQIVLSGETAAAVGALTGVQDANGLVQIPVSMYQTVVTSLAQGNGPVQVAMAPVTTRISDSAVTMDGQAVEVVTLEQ
Sequence of Hepatocyte nuclear factor 4-alpha (Homo sapiens) (P41235 whole entry, looked up, the tested form may be a part): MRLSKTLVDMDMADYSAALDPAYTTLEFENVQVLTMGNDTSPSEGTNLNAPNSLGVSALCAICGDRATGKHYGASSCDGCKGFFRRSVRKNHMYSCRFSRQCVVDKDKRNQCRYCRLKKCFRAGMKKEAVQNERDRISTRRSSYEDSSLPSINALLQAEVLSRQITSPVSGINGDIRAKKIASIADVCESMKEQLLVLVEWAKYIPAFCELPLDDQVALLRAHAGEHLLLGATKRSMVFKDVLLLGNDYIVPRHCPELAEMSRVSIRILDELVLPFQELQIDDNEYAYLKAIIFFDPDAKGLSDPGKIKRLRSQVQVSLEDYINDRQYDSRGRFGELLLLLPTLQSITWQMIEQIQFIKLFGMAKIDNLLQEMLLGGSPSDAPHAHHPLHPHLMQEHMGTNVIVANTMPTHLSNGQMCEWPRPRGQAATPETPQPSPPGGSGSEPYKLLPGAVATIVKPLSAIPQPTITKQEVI
Sequence of Cellular tumor antigen p53 (Homo sapiens) (P04637 whole entry, looked up): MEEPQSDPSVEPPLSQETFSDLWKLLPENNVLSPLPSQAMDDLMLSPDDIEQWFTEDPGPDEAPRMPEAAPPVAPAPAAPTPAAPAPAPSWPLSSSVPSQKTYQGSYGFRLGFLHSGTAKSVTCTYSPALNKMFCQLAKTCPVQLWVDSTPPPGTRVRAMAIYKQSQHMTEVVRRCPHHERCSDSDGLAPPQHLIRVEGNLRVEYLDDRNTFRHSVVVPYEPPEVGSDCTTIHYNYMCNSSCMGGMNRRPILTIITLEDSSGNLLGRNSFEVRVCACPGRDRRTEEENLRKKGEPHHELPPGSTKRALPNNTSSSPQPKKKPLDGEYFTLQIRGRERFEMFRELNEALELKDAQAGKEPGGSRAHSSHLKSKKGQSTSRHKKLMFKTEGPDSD
Sequence of Transcriptional activator Myb (Homo sapiens) (P10242 whole entry, looked up): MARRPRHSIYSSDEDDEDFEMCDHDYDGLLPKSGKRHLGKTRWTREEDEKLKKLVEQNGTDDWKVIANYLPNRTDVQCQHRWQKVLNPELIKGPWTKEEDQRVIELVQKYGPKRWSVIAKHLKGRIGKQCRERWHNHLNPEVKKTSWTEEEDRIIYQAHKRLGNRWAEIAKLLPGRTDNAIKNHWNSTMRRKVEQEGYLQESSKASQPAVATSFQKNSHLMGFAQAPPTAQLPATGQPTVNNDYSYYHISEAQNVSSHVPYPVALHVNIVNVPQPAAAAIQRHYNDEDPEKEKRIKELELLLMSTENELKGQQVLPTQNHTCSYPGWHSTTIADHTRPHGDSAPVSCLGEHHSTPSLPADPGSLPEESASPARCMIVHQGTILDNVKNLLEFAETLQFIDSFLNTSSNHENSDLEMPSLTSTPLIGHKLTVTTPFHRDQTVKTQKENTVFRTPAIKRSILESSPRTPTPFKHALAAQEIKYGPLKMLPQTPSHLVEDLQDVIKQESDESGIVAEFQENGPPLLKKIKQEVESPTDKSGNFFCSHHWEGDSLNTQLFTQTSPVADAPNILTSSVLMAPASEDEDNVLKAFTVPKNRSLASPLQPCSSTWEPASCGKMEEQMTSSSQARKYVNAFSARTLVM

O=S(=O)(O)NC1CCCCC1
inactive: [1] | [2] | [3] | [4] | [5] | [6] | [7] | [8]

CO[Si](CCCn1c(=O)n(CCC[Si](OC)(OC)OC)c(=O)n(CCC[Si](OC)(OC)OC)c1=O)(OC)OC
not listed: [12] | [13] | [14] | [15] | [16]
inactive: all other assays above

CC(C)(C)c1n[nH]c(=S)n(N)c1=O
inactive: [1] | [2] | [4] | [5] | [6] | [7] | [8] | [11]

O=c1oc(=O)c2cc3c(=O)oc(=O)c3cc12
not listed: [11] | [13] | [14] | [15] | [16]
inactive: all other assays above

CC(C)Oc1ccccc1O
not listed: [1] | [3] | [6]
inactive: all other assays above

CC1(C)C(=O)N(Br)C(=O)N1Cl
inactive: [1] | [10] | [2] | [3] | [4] | [5] | [6] | [8]
active: [7] 100 µM

C=C(C)C(=O)OCc1ccccc1
not listed: [9] | [11] | [13] | [14] | [15] | [16]
inactive: all other assays above

O=C1CCc2ccccc2O1
not listed: [6] | [10] | [13] | [14] | [15] | [16]
inactive: all other assays above

CCCCCCCCCC=O
not listed: [1] | [3] | [6] | [8] | [10]
inactive: all other assays above

CC(C)[C@@H]1CC[C@@H](C)CC1=O
inactive: [1] | [2] | [3] | [4] | [5] | [7] | [8] | [11]

CC1(C)OC[C@@H]2O[C@@]3(C(=O)O)OC(C)(C)O[C@H]3[C@@H]2O1
inactive: [9] | [2] | [3] | [4] | [5] | [6] | [7] | [8]

COc1ccc(Cl)cc1C
inactive: [9] | [10] | [2] | [3] | [4] | [5] | [7] | [11]

O=c1[nH]c(=O)n([C@H]2CCCO2)cc1F
not listed: [10] | [13] | [14] | [15] | [16]
inactive: all other assays above

O=C(COc1ccc(Cl)cc1)N1CCN(Cc2ccc3c(c2)OCO3)CC1
active: [12] 67 µM | [7] 100 µM
not listed: [11] | [13] | [14] | [15] | [16]
inactive: all other assays above

O=C(Cl)c1cccc(C(=O)Cl)c1
not listed: [6] | [13] | [14] | [15] | [16]
inactive: all other assays above

O=C[C@@H](O)[C@H](O)[C@H](O)CO
not listed: [1] | [6] | [13] | [14] | [15] | [16]
inactive: all other assays above

CC[C@]12CCCN3CCc4c(n(c5ccccc45)[C@@](O)(C(=O)OC)C1)[C@@H]32
active: [6] 170 µM | [11] 164 µM
not listed: [12] | [13] | [14] | [15] | [16]
inactive: all other assays above

Nc1nc2ccc([N+](=O)[O-])cc2s1
active: [7] 56.5 µM
not listed: [11] | [13] | [14] | [15] | [16]
inactive: all other assays above

CNC[C@H](O)c1cccc(O)c1
not listed: [9] | [10]
inactive: all other assays above

Clc1sc(Cl)c(Cl)c1Cl
inactive: [9] | [10] | [2] | [3] | [4] | [5] | [7] | [8]

CCCCCNCCCCC
inactive: [1] | [9] | [2] | [3] | [5] | [7] | [11]

CC1(CO)CN(c2ccccc2)NC1=O (configuration not stated)
not listed: [1] | [13] | [14] | [15] | [16]
inactive: all other assays above

CCCC(=O)OCCC(C)CCC=C(C)C (configuration not stated)
inactive: [1] | [9] | [10] | [2] | [3] | [4] | [5]
active: [6] 72 µM | [7] 78.7 µM | [8] 100 µM

O=C[C@H](O)[C@H](O)[C@H](O)CO
inactive: [9] | [12] | [2] | [3] | [4] | [5] | [7] | [8] | [11]

CCOc1ccccc1OCC
inactive: [1] | [9] | [12] | [2] | [4] | [5] | [7] | [8] | [11]

CCCCCCCCCCCCCCCC(=O)O
not listed: [1] | [8] | [13] | [14] | [15] | [16]
inactive: all other assays above

CC(=O)C(=O)O
inactive: [1] | [9] | [2] | [3] | [4] | [5] | [7] | [8]

CCCc1ccccc1O
not listed: [1] | [10] | [13] | [14] | [15] | [16]
inactive: all other assays above

CCN(CC)CCOC(=O)c1ccc(N)cc1
inactive: [10] | [2] | [3] | [4] | [5] | [6] | [7] | [8] | [11]

CNCCO
not listed: [6] | [10] | [13] | [14] | [15] | [16]
inactive: all other assays above

Nc1ccc(S(N)(=O)=O)cc1
inactive: [9] | [12] | [2] | [3] | [5] | [7] | [8] | [11]

COC(C(=O)O)c1ccccc1 (configuration not stated)
not listed: [10] | [12] | [13] | [14] | [15] | [16]
inactive: all other assays above

CC(C)(C)C(=O)c1ccccc1
not listed: [10] | [12] | [13] | [14] | [15] | [16]
inactive: all other assays above

CC(=O)Nc1ccccc1O
not listed: [1] | [10]
inactive: all other assays above

From PubChem BioAssay (EPA / NIEHS)
